In the library only some 21% were active in any assay of this set; here they are far more common.
Pf growth 96h: Primary qHTS for delayed death inhibitors of the malarial parasite plastid, 96 hour incubation; P. falciparum luciferase reporter growth, 96 h; actives 6.9% (n = 320,000); Potency, µM (top dose mostly 28.7 µM), hits mostly inhibitors
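Delayed-death screen, second-generation endpoint: infected erythrocytes, 2% hematocrit, 0.05% parasitemia final; 96 hours at 37 C, 5% CO2; luciferase detection reagent; luminescence decrease equals reduced growth.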
AMA1-RON2 inh: qHTS for Inhibitors of AMA1-RON; Towards Development of Antimalarial Drug Lead: Primary Screen. Plasmodium falciparum AMA1 (3D7) - RON2 peptide interaction. AlphaScreen AMA1-biotinylated RON2 peptide binding. Potency, µM (series often up to 58.2 µM), actives largely listed as inhibitors. actives 0.2% (n = 360,000). AID 720542, 2013; further: nearly all actives have a fitted effect of over 45% in size
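AMA1 (3D7) with his tag at 25 nM final met compounds first, then biotinylated RON2 peptide at 25 nM; detection used donor plus acceptor beads, 10 µg/mL apiece, read by AlphaScreen after 30 min at room temperature.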
Pf growth 48h: Primary qHTS for delayed death inhibitors of the malarial parasite plastid, 48 hour incubation | AID 504832, 2011 | P. falciparum luciferase growth in erythrocytes, 48 h | actives 5.9% (n = 310,000) | Potency, µM (highest dose often 28.7 µM), most hits filed as inhibitors
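Growth was read as firefly luciferase luminescence after a 48 h, 37 C, 5% CO2 exposure of compounds to reporter-bearing P. falciparum cultures (0.1% parasitemia, 2% hematocrit final) in Albumax-supplemented RPMI 1640.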
Shiga inhibitor: A qHTS for Small Molecule Inhibitors of Shiga Toxin; Vero cells, Shiga toxin protein synthesis inhibition reporter; inhibition, % at 38.7 µM; actives 9.2% (n = 290,000); AID 2315, 2010; in the data active means inhibition mostly above about 28%, no sharp cut-off; inactive means mostly below about 43%
HCV inhibitor: qHTS Assay for Inhibitors of Hepatitis C Virus (HCV); Potency, µM (top dose mostly 41.8 µM), hits mostly inhibitors; AID 651820, 2012; actives 3.4% (n = 340,000); Huh7.5.1 HCVcc-Cre infection, luciferase reporter, 44 h
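A cell-based infection assay in which seeded cells (1,000 per well) receive test compound after 4 h, are inoculated with HCVcc-Cre at approximately 0.5 moi, and are incubated 44 h before luminescence detection.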
Cycloheximide cs: Cycloheximide Counterscreen for Small Molecule Inhibitors of Shiga Toxin. cell reporter, cycloheximide protein synthesis inhibition counterscreen. max response, %. actives 12% (n = 300,000); in the data active means max response mostly above about 13%, no sharp cut-off; inactive means mostly below about 14%; further: read at 38.3 µM for the half of the compounds with a filed dose
Hits are given with their value; n = inactive; u = inconclusive; x = no result shown. Unless noted, the call rests on the fitted dose curve; in most records, active means well fitted curve in the direction sought with a large enough effect; inconclusive means small, poorly fitted or top-dose-only effect, or another doubt; inactive means no such curve, though single readings can be large; an effect the other way counts as inactive or inconclusive.

SMILES | Pf growth 96h | AMA1-RON2 inh | Pf growth 48h | Shiga inhibitor | HCV inhibitor | Cycloheximide cs
O=[N+]([O-])c1cccnc1N1CCC(c2cc(-c3ccc(Cl)cc3)n[nH]2)CC1 | u | n | x | n | 10µM | n
Cc1ccc2nc(C3CCCCC3)c(Cc3ccccc3)n2c1 | x | n | x | x | x | x
Cc1ccc(NS(=O)(=O)c2ccc(C(=O)N3CCCN(C)CC3)cc2)cc1 | n | n | n | n | u | n
O=C(c1cccs1)N1CCN=C1SCc1cccnc1 | n | n | n | n | n | n
Cc1cc2occ(CC(=O)NNC(=O)c3ccccc3)c2cc1C | u | n | n | n | n | 9.9
Brc1cccc(-c2nnc(-c3ccccc3)o2)c1 | n | n | n | 55 | n | 27
Cc1nnc(NC(=O)c2nc(S(=O)(=O)Cc3ccccc3)ncc2Cl)s1 | n | n | n | 86 | 10µM | 63
CCc1cccc2c(C(=O)CN3C(=O)NC(C)(c4cccc5ccccc45)C3=O)c[nH]c12 (centres undefined) | 10µM | n | u | n | u | n
CC(C)CC(=O)NC(=S)Nc1ccc(N2CCCC2)c(Cl)c1 | u | n | 3.29µM | 56.5 | n | n
CC(=O)c1ccc(S(=O)(=O)N2CCN(c3nn(C)c(=O)n(C)c3=O)CC2)cc1 | n | n | n | x | n | x
CCOc1ccccc1NC(=O)Nc1ccc(Br)cc1C | n | n | u | n | u | n
COCCCNC(=O)CCn1c(=O)c2ccccc2n(CC(=O)Nc2ccccc2C)c1=O | n | n | n | n | n | n
FC(F)(F)COc1cc(-c2nnc(SCc3ccccc3)n2Cc2ccco2)cc(OCC(F)(F)F)n1 | 12µM | n | 6.6µM | n | u | n
CCc1ccc(Oc2cc(Cl)nc(N)n2)cc1 | n | n | n | 65 | n | 50
CC(=O)c1cccc(NC(=O)/C=C/c2ccc(S(=O)(=O)N3CCOCC3)cc2)c1 | x | n | x | x | u | x
CCOc1ccc(N(CC(=O)NCc2ccc(F)cc2)C(=O)c2snc(C(N)=O)c2N)cc1 | n | n | n | n | n | n
N#Cc1cc(C(=O)c2ccccc2OCC(=O)Nc2ccccc2Cl)cn(C2CCCCC2)c1=O | u | n | u | n | u | n
COc1cccc(CNc2nc3cc(-c4ccsc4)sc3c(=O)n2C)c1OC | x | n | x | x | x | x
Cc1cccc(C)c1NC(=O)C1CCCN1C(=O)NCc1ccccc1 (centres undefined) | u | n | n | n | n | n
CC(O)(c1ccccc1)c1nc(/C=C/c2ccccc2)cs1 (centres undefined) | x | n | x | x | x | x
C[C@@H]1CN(C(=O)c2ccc(OC3CCN(S(=O)(=O)N(C)C)CC3)cc2)C[C@H](C)O1 | u | n | n | n | n | n
CCOC(=O)N1CCN(C(=O)CSc2nnc(-c3ccc(Cl)s3)o2)CC1 | n | x | n | n | x | n
Cc1ccc(C)c(OCCC(=O)OCC(=O)NC(=O)NC2CCCC2)c1 | n | n | n | x | n | x
O=C(O)c1cccnc1SCc1ccccc1 | n | n | n | n | n | n
Cc1cc(C)c2oc(C(=O)Nc3ccc(S(=O)(=O)N4CCC(C)CC4)cc3)cc(=O)c2c1 | n | n | n | n | n | n
SMILES | Pf growth 96h | AMA1-RON2 inh | Pf growth 48h | Shiga inhibitor | HCV inhibitor | Cycloheximide cs
CC(C)Nc1nc(NC(N)=S)nc(NC(C)(C)C)n1 | n | n | n | n | n | n
O=C(Nc1ccccn1)C1CCN(C(=O)Nc2ccccc2)CC1 | n | n | n | x | n | x
CNc1nc(C)nc(N/N=C/c2ccccc2)n1 | n | n | n | n | n | 28.4
Cc1nc2cc(NCc3ccc(Cl)cc3)ccc2n1C | n | n | n | 71.1 | n | 30.3
O=C(NN1CC(C(=O)OCc2ccc(Cl)cc2Cl)CC1=O)c1ccccc1 (centres undefined) | u | n | n | n | n | n
COc1cccc(Nc2ccc(C(=O)O)cc2N)c1 | u | n | n | 74 | n | 62
COc1ccccc1NC(=O)CS(=O)(=O)c1cn(CC(=O)N2CCCC2)c2ccccc12 | n | n | n | n | n | n
CCCC(=O)Nc1ccc(NC(=O)c2ccccc2Cl)nc1 | u | n | n | n | u | 40.4
CN(CC(=O)N1CCN(Cc2ccccc2)CC1)S(=O)(=O)c1cccc2nsnc12 | 4.1µM | n | n | n | n | n
O=C(CN1CCN(c2ccccn2)CC1)Nc1ccc([N+](=O)[O-])cc1C(=O)Nc1ccccc1F | n | n | u | n | 11µM | n
CCOc1ccc(CN2CCN(Cc3[nH]c4ccccc4c3C)CC2CCO)cc1 (centres undefined) | 10.4µM | n | u | n | u | n
COc1ccc(Cl)cc1NC(=O)C(C)N1CCN(C/C=C/c2ccccc2)CC1 (centres undefined) | 11.7µM | u | x | n | u | n
CCCOc1ccccc1-n1sc2c(c1=S)-c1cc(OC)cc3c1N(C(=O)C3=O)C2(C)C | u | 2.8µM | x | n | 13µM | n
Cc1ccc(C)c(NC(=O)c2cccc(Oc3ccc([N+](=O)[O-])cc3Cl)c2)c1 | 13µM | n | n | n | u | n
COC(=O)[C@H]1Cc2c([nH]c3ccccc23)[C@H](c2ccccc2)N1 | n | n | n | n | n | n
C=CCc1ccccc1OCC(O)CNC(C)C (centres undefined) | u | n | 13µM | n | u | n
CCOC(=O)N1CCN(CC(=O)c2ccc(O)c(C)c2O)CC1 | n | n | n | n | n | 31
COc1cccc(N=c2oc3cc(O)ccc3cc2C(=O)NCC2CCCO2)c1 (centres undefined) | u | n | u | n | u | 13
Cc1ccc(/C=C/C(=O)Nc2ncc(C)s2)o1 | n | n | n | 69 | n | 47
Cc1ccc2nc(NC(=O)C3CCCN(S(=O)(=O)c4cccc5nsnc45)C3)sc2c1 (centres undefined) | u | n | 10.4µM | n | 11.2µM | 24.7
CCN1C[C@@H]2[C@@H]3C(=O)N(Cc4ccccc4)C(=O)[C@@H]3[C@](CC)(C(=O)OC)N2C1=NC | x | n | x | x | n | x
NNC(=O)[C@@H]1C[C@@H]1c1ccccc1 | u | n | n | n | n | n
CCOc1ccccc1NCc1nnc(-c2ccccc2)o1 | n | n | n | n | n | 15
Cc1nc(-c2ccc(NC(=O)/C=C\C(=O)O)cc2)cs1 | n | n | n | 50 | n | 18
CCOc1cc(CNCCO)cc(Br)c1OCc1ccccc1Cl | 11.7µM | n | 10.4µM | n | 8.91µM | n
SMILES | Pf growth 96h | AMA1-RON2 inh | Pf growth 48h | Shiga inhibitor | HCV inhibitor | Cycloheximide cs
O=C(c1ccccc1)C(Nc1cccc([N+](=O)[O-])c1)c1ccccc1 (centres undefined) | x | n | x | x | u | x
O=c1c2c(nc3nc(NCc4cccc5ccccc45)[nH]n13)CCC2 | n | n | n | n | n | n
COc1ccc(C(=O)N(C)Cc2ccc(C)o2)cc1OC1CCN(C(C)=O)CC1 | n | n | n | n | n | n
CCn1c(COc2cccc(C)c2C)nnc1SCC(=O)N1CCN(c2ccc(OC)cc2)CC1 | 9.3µM | n | u | n | u | n
CC(C)CC(CO)NS(=O)(=O)c1cccc(Cl)c1F (centres undefined) | x | n | x | x | n | x
CS(=O)(=O)c1ncc(Cl)c(C(=O)Nc2ccc(N3CCOCC3)cc2)n1 | u | n | n | 67 | u | 60
